This passage reports inhibition results from PubChem BioAssay AID488890 (Southern Research Specialized Biocontainment Screening …, 2010).

About 1,300 (0.41%) of roughly 320,000 compounds were called active. About 3% were inconclusive and are not listed. No rule for the calls is given here. A selection follows. Results with a measured potency or affinity are listed apart.

The nature of the assay: growth inhibition of non-replicating M. tuberculosis (AID 488890).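 Also: plate controls were DMSO cells for no effect and high antibiotic wells for full effect.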 As to conditions: Mycobacterium tuberculosis non-replicating, at 25 µM, stronger effect = higher value.
Usually inhibition stands for the relative decrease from the control value, in per cent. For `CCCCOc1ccc(Cn2c(=O)oc3ccccc32)cc1`, the inhibition is 59%.

Turning to `CC(C)Oc1ccc(Cn2c(=O)oc3ccccc32)cc1`, the inhibition stood at 72%.

For the compound `CCSc1ncc(C)cc1[N+](=O)[O-]`, the inhibition was -10.3%.

Turning to `O=C(c1cccs1)N1CCN(Cc2ccccn2)CC1`, the inhibition is -6.8%.

In the case of `Cc1cccc(Cn2c(Cc3ccccc3)nc3ccccc32)c1`, the inhibition was 46.2%.

Consider `COCCOc1cc(N)c(Cl)cc1Cl`, for which the inhibition was found to be 10.4%.

In the case of `CCOC(=O)COc1cc(N2C(=O)CSCC2=O)c(Cl)cc1Cl`, the inhibition was -8.36%.

For the compound `CN(C)/C=N/c1ncc(-c2ncc(C(F)(F)F)cc2Cl)cn1`, the inhibition is -8.2%.

Take `CCn1nccc1C(=O)Nc1cccc(C)c1C`: the inhibition stood at 5.9%.

For `COc1ccc(CC(C)CC(=O)Nc2ccc(OC)cc2)cc1` (centres undefined), the inhibition came to 49.1%.

For the compound `O=C1N=c2ccccc2=C1c1[nH]c(=S)[nH]c1O`, the inhibition was determined as 9.01%.

For the compound `C=CCn1c(O)c(N=O)c2ccccc21`, the inhibition is -1.03%.

Consider `C=CCn1c(O)c(C2=c3ccccc3=NC2=O)sc1=Nc1ccc(O)cc1`, for which the inhibition is 30.7%.

Regarding `CCn1c(O)c(C2=c3ccccc3=NC2=O)c2cc(Br)ccc21`, the inhibition is 73.8%.

Consider `O=C1N=c2ccccc2=C1c1c(O)[nH]c2c(C(F)(F)F)cccc12`, for which the inhibition was found to be 27.4%.

Consider `Cc1ccc2c(c1)c(C1=NC(=S)NC1=O)c(O)n2C`, for which the inhibition is -2.45%.

As for `CC(C(=O)N1CCN=C1c1ccccc1)N1C(=O)c2ccccc2C1=O` (centres undefined), the inhibition is -7.08%.

In the case of `O=C(CN1C(=O)NC2(CCCCC2)C1=O)Nc1ccc(Cl)cc1`, the inhibition is -0.81%.

For the compound `C/C(=N/NC(=O)CCC(=O)Nc1ccc(Br)cc1)c1ccc(Br)cc1`, the inhibition is -21.4%.

As for `O=C(NCc1ccccc1)c1ccco1`, the inhibition came to 64.3%.

Turning to `O=C(NNC(=O)c1ccco1)c1ccccc1`, the inhibition was -6.91%.

As to `Cc1ccc(/C=C2\SC(=S)N(CCC(=O)NCCCN3CCOCC3)C2=O)cc1`, the inhibition was 8.18%.

For the compound `CCOc1ccc(C(=O)c2cc([N+](=O)[O-])ccc2Cl)cc1`, the inhibition worked out at 6.56%.

For the compound `O=C(c1ccc(S(=O)(=O)Nc2ccccc2)cc1)N1CCC1`, the inhibition was -11.7%.

Consider `CCCNC1=C(C)C(=O)C2=C(C1=O)C(COC(N)=O)[C@]1(OC)C3NC3CN21` (some centres undefined), for which the inhibition was 55.1%.

Turning to `COc1ccc(CCNC(=O)c2cc3cccc(OC)c3oc2=O)cc1OC`, the inhibition worked out at 0.35%.

For the compound `CCN(CC)c1ccc2cc(C(N)=O)c(=N)oc2c1`, the inhibition is 31.1%.

Regarding `COc1cccc2cc(C(=O)NCc3ccc(Cl)cc3)c(=O)oc12`, the inhibition was 57.8%.

With `CCN(CC)c1ccc2cc(C(C)=O)c(=O)oc2c1`, the inhibition amounted to 3.33%.

`Cn1c(=O)c(=O)n(C)c2cc(S(=O)(=O)N3CCN(Cc4ccccc4)CC3)ccc21`: the inhibition came out at 5.19%.

With `Nc1nc(-c2ccc3ccccc3c2)c(C2(O)C(=O)Nc3c(Br)cc(F)cc32)s1` (centres undefined), the inhibition turned out to be 0.16%.

In the case of `COc1ccc(Cl)cc1NC(=O)CSc1nc(=O)n(CCN(C)C)c2c1CCCC2`, the inhibition turned out to be 16.1%.

As to `Clc1ccccc1N/N=C/c1ccc2c(c1)OCO2`, the inhibition was found to be 28.4%.

In the case of `CC(CCc1ccccc1)NC(=O)CN(C)Cc1ccc(F)cc1` (centres undefined), the inhibition was found to be 18%.

`CN(CC(=O)NCCc1ccc(F)cc1)Cc1ccccc1`: the inhibition was 20.9%.

With `CC(=O)N(C1=C(N)C(=O)c2ccccc2C1=O)c1ccccc1`, the inhibition was determined as 4.83%.

Take `CCC(=O)N(C1=C(NC(C)C)C(=O)c2ccccc2C1=O)C(C)C`: the inhibition came out at 8.66%.

For the compound `COC(=O)/C(=C/c1c[nH]c2ccccc12)[N+](=O)[O-]`, the inhibition turned out to be 9.02%.

As for `COc1ccc2cc(Br)ccc2c1CC(=O)NCC1CCCO1` (centres undefined), the inhibition was found to be 14.2%.

For `O=S(=O)(c1ccc2c(c1)OCCO2)N1CCN(S(=O)(=O)c2ccco2)CC1`, the inhibition stood at 16.7%.

Turning to `c1ccc(-c2ccc(SCc3cccnc3)nn2)nc1`, the inhibition came to 63.6%.

In the case of `c1ccc(CSc2ccc(-c3ccccn3)nn2)nc1`, the inhibition came out at 36.2%.

As to `CCOC(=O)/C=C/C(=O)OCC(=O)Nc1ccc(Cl)cn1`, the inhibition turned out to be 0.76%.

As to `CS(=O)(=O)c1cnc(-c2ccccc2)nc1Oc1ccc(Cl)cc1`, the inhibition was -7.01%.

In the case of `O=P(O)(CCc1ccncc1)CN1CCCCC1`, the inhibition was -7.55%.

Take `COc1ccc(Nc2cc(C)nc3ccccc23)cc1`: the inhibition is 36.9%.

As to `COc1ccc2nc(C)cc(NCc3ccc(F)cc3)c2c1`, the inhibition is 38.9%.

As to `Cc1cc(N/N=C/c2ccc(N(C)C)cc2)c2ccccc2n1`, the inhibition is -1.58%.

In the case of `COc1cccc2c(N/N=C/c3ccccc3)cc(C)nc12`, the inhibition amounted to 3.67%.

With `COc1ccc(Nc2cc(C)nc3ccc(OC)cc23)cc1`, the inhibition amounted to 41.2%.

Turning to `COc1ccccc1/C=N/Nc1cc(C)nc2ccc(C)cc12`, the inhibition is -9.66%.

In the case of `COc1ccc(C(=O)COC(=O)C(CCSC)NC(=O)COc2ccccc2)c(OC)c1` (centres undefined), the inhibition is 30.9%.

Turning to `COc1ccccc1OCC(=O)NCc1n[nH]c(=O)c2ccccc12`, the inhibition was -15.2%.

In the case of `O=C(COc1cccc2c1CCN(Cc1ccccc1)C2=O)N1CCCCC1`, the inhibition turned out to be 10.8%.

With `CCCC(=O)C1=C(O)C(C(=O)OC)C(C)(C)CC1=NCCc1ccc(OC)c(OC)c1` (centres undefined), the inhibition was determined as 19%.

For `CCOc1ccc(-c2csc(NC(=O)CSCC(=O)O)n2)c2ccccc12`, the inhibition was 11.9%.

Regarding `Cc1cccc(N/C(N)=N/c2nc(CSc3ccc(Cl)cc3)cc(=O)[nH]2)c1`, the inhibition was -0.84%.

In the case of `CN(Cc1ccc(F)cc1)C(=O)C(Cc1ccccc1)NC(=O)c1ccccc1` (centres undefined), the inhibition is -6.89%.

Regarding `COc1ccc(Cc2nnc(NC(=O)c3ccc(C)cc3)s2)cc1OC`, the inhibition was -7.61%.

On to `CC(C)c1ccc(C2/C(=C(/O)c3ccccc3)C(=O)C(=O)N2CCCN2CCOCC2)cc1` (centres undefined), for which the inhibition was found to be 3.66%.

With `Cc1ccc(S(=O)(=O)NC(CC(C)C)C(=O)Nc2ccncc2)cc1` (centres undefined), the inhibition came out at 0.09%.

Regarding `COc1ccc(OCC(=O)c2c(O)c3ccccc3oc2=O)cc1`, the inhibition is 23.3%.

Take `O=C(c1c(O)c2ccccc2oc1=O)C1CCC1`: the inhibition was 39%.

With `CCOc1ccc(OCC(=O)c2c(O)c3ccccc3oc2=O)cc1`, the inhibition is 29.5%.

Regarding `CC(=N)c1c(O)c2ccccc2oc1=O`, the inhibition was -3.72%.

For `Cc1ccccc1-c1nnc(SCC(=O)NC2CCCC2)n1C`, the inhibition was 0.83%.

For `C[C@H]1CN([C@@H](C)CO)C(=O)c2cc(NC(=O)C3CCCCC3)ccc2O[C@H]1CN(C)CC1CCCCC1`, the inhibition came to 5.45%.

As for `CCc1ccc(CNC(=O)c2ccc(OC)c(OC3CCN(C(C)C)CC3)c2)nc1`, the inhibition amounted to 2.53%.

Take `Cc1cccc(NC(=O)CCc2nnc3ccc(NCc4ccco4)nn23)n1`: the inhibition was -10.9%.

`COc1ccc(-c2cnn3c4c(c(C)nc23)CCN4C(C)C)cc1OC`: the inhibition came to 6.73%.

Consider `CCOC(=O)Nc1ccc2c(c1)Sc1ccccc1N2C(=O)CCN1CCOCC1`, for which the inhibition was determined as 39.8%.

On to `CCOC(=O)Nc1ccc2c(c1)N(C(=O)CCN1CCOCC1)c1ccccc1S2`, for which the inhibition worked out at 20.2%.

For `CCOC(=O)Nc1ccc2c(c1)N(C(=O)CN)c1ccccc1CC2`, the inhibition was 22.7%.

On to `CCOC(=O)Nc1ccc2c(c1)N(C(=O)CCN(C)C)c1ccccc1CC2`, for which the inhibition was -1.89%.
